The full list was thinned out, with hits kept by preference.
mHTT CaM bind: disrupts binding of mutant huntingtin to calmodulin | AlphaScreen His-mHTT/GST-CaM binding, luminescence | inhibition, % at 15 µM | actives 3.6% (n = 190,000) | P42858
Pf apPOL inh: Pf-apPOL DNA polymerase inhibition. inhibition, % at 10 µM. AID 1794808. Recombinant Pf-apPOL, molecular beacon fluorescence, 1.5 h. actives 0.25% (n = 210,000)
Of the large screens only hits and unclear results are named; the others gave an inactive call. No stated cut-off is given here; in the data, active means inhibition above about 50%; inactive means the rest.

COc1ccc(CCNS(=O)(=O)c2ccc(C(=O)Nc3nccs3)o2)cc1OC	none
Cc1cccc(Cn2nnc(C(=O)O)c2-c2ccccn2)c1	none
Cn1c2ccc([N+](=O)[O-])cc2c2nc3ccccc3nc21	none
COCCNC(=O)C1CCN(Cc2cc3ccccc3n2Cc2ccccc2Cl)CC1	mHTT CaM bind 83
CCCCS(=O)(=O)N1CCC(c2nc3ccncc3n2CC)C1 (stereo unspecified)	none
CC(C)CC(=O)N1CCCC1c1nc2cc(-c3ccc(N(C)C)cc3)ccc2o1 (stereo unspecified)	mHTT CaM bind 87.3
CC1=NN(c2ccccc2)C(=O)/C1=C/c1ccc(N(C)C)cc1	none
COc1ccc(OC)c(CCC(=O)O)c1	none
CCc1c(C(=O)O)nnn1-c1ccc(C)c(Cl)c1	none
O=C(CC(=O)Nc1ccccc1)Nc1ccccc1	none
COc1ccc(N2C(=O)CSC23CCCCC3)cc1	none
COc1ccc(N2CCN(C(=O)C34CC5(C)CC(C)(CC(C)(C5)C3)C4)CC2)cc1	mHTT CaM bind 54
CCCN1CC=C2C(C#N)=C(N)C(C#N)(C#N)C(c3ccc(-c4ccccc4)cc3)C2C1 (stereo unspecified)	mHTT CaM bind 63.0
CCN(CC)c1ccc(C=Nc2cccc(C(=O)O)c2)cc1	none
Cc1ccc([N+](=O)[O-])c2c1NC(c1ccc(Br)cc1)C1CC=CC21 (stereo unspecified)	mHTT CaM bind 97
Cc1ccc(-c2nc(C)c(C(=O)N3CCC(CC(=O)NCCC(C)C)CC3)s2)cc1	none
CC(=O)Nc1cc(C(=O)N2CCN(c3cccc(C)c3C)CC2)c2ccc(C)nc2c1	mHTT CaM bind 95.2
COc1cccc(C(=O)Oc2cc(C)[nH]c(=O)c2[N+](=O)[O-])c1OC	none
O=S(=O)(c1cccc(C(F)(F)F)c1)N1CCC(CN2CCCCCC2)CC1	mHTT CaM bind 98
CCc1ccc(C(C)NC(=O)c2cncc(Br)c2)cc1 (stereo unspecified)	none
C=CCc1cccc(C=NNC(N)=S)c1O	mHTT CaM bind 94.4, Pf apPOL inh 55.5
Cc1[nH]n(-c2ccccc2)c(=O)c1C=Nc1c(C)[nH]n(-c2ccccc2)c1=O	none
Fc1cccc(NCc2ccco2)c1	none
COc1cccc(CNC(=O)N2CCCC3(C2)Nc2ccccc2NC3=NC(C)(C)C)c1 (stereo unspecified)	mHTT CaM bind 68.7
COc1cc(/C=C2\SC(=O)N(Cc3ccc(F)cc3)C2=O)cc(Cl)c1O	none
COc1cccc(NC(=O)C2CCN(C(=O)c3ccc(Cl)cc3Cl)CC2)c1	none
O=C(Nc1ccc2c(c1)OCO2)C1CCN(c2cc(N3CCSCC3)ncn2)CC1	none
O=C1C=CC(=Nc2ccc(Br)cc2)C=C1	mHTT CaM bind 87.0
O=C(c1cccs1)N1CCCC(c2ccnc(Nc3ccc(F)cc3)n2)C1 (stereo unspecified)	none
CCCCCCCCCn1c[n+](CCCCCCCCC)c2cc(C)c(C)cc21	mHTT CaM bind 100.2 (no result: Pf apPOL inh)
O=C(C1CCCN(c2ccncc2)C1)N1CCC(Cc2ccccc2)CC1 (stereo unspecified)	none
Cc1oc2c(CN3CCN(C)CC3)c(O)ccc2c(=O)c1Oc1ccccc1Br	none
Nc1ccc(-c2nc3ccc(-c4nc5ccc(N)cc5[nH]4)cc3[nH]2)cc1	mHTT CaM bind 51.0
c1cc2c(cc1C13CC4CC(CC(C4)C1)C3)c1c3n2CCNC3CCC1 (stereo unspecified)	mHTT CaM bind 99.9 (no result: Pf apPOL inh)
Oc1ccc(Sc2ccc(O)cc2O)c(O)c1	none (no result: Pf apPOL inh)
CCSC1=C(C#N)C2(CCCC2)C(C#N)=C(N)N1	none
Cc1ccc(S(=O)(=O)N2CCC(Oc3cccc(C(F)(F)F)c3)CC2)cc1	mHTT CaM bind 94.7
Cc1cccc(-c2nocc2CCC(=O)NC2CC2)c1	none
COc1ccccc1C(NC(=O)C1CCCCC1)c1cc([N+](=O)[O-])c2cccnc2c1O (stereo unspecified)	mHTT CaM bind 54
CCN(CC)Cc1c(O)ccc2c1OC(=Cc1cc(Br)cc3c1OCOC3)C2=O	none
CCOc1ccc(NC(=O)C(c2ccccc2)c2ccccc2)c([N+](=O)[O-])c1	mHTT CaM bind 50
COCCCNC(=O)c1c(NC(=O)COc2ccc(OC)cc2)sc2c1CCCC2	none
CN(C)c1ccc(Nc2cc(N3CCOCC3)c3noc4c3c2C(=O)c2ccccc2-4)cc1	none
COc1ccc(NC(=O)c2c(NC(=O)CNCCO)sc3c2CCC3)cc1	mHTT CaM bind 62
CCN1C(=O)OC2(CC(C)(C)NC(C)(C)C2)C1(C)O (stereo unspecified)	none
CC(C)SCCCOc1ccccc1[N+](=O)[O-]	none
CCc1ccc(-c2nc3cc(NC(=O)COc4ccc(OC)cc4)ccc3o2)cc1	none
N#Cc1ccccc1NC(=O)c1cccc(C(=O)Nc2ccccc2C#N)c1	none

Bioassay records from PubChem BioAssay.
